From PubChem BioAssay AID1347165 (National Center for Advancing Translational Sciences (NCATS), 2019)
The campaign covered roughly 220,000 compounds. About 5,700 (2.6%) were called active. Not shown: some 18% with an inconclusive outcome. The call rests on the fitted dose curve; in most records, active means well fitted inhibition curve with a large enough effect; inconclusive means small, poorly fitted or top-dose-only effect; inactive means no such curve, though single readings can be large or run the other way. The list comes from a sample in which actives are over-represented; it also holds similar structures and randomly drawn compounds.

target: Lysine-specific demethylase 5B (Homo sapiens) (UniProt Q9UGL1); assay: Primary screen for KDM5B Histone Demethylases FDH-coupled qHTS; details: FDH-coupled NADH fluorescence (FDH is formaldehyde dehydrogenase); series mostly up to 57.7 µM; further: nearly all actives have a fitted effect of over 70% in size
Sequence (Q9UGL1 whole entry, looked up): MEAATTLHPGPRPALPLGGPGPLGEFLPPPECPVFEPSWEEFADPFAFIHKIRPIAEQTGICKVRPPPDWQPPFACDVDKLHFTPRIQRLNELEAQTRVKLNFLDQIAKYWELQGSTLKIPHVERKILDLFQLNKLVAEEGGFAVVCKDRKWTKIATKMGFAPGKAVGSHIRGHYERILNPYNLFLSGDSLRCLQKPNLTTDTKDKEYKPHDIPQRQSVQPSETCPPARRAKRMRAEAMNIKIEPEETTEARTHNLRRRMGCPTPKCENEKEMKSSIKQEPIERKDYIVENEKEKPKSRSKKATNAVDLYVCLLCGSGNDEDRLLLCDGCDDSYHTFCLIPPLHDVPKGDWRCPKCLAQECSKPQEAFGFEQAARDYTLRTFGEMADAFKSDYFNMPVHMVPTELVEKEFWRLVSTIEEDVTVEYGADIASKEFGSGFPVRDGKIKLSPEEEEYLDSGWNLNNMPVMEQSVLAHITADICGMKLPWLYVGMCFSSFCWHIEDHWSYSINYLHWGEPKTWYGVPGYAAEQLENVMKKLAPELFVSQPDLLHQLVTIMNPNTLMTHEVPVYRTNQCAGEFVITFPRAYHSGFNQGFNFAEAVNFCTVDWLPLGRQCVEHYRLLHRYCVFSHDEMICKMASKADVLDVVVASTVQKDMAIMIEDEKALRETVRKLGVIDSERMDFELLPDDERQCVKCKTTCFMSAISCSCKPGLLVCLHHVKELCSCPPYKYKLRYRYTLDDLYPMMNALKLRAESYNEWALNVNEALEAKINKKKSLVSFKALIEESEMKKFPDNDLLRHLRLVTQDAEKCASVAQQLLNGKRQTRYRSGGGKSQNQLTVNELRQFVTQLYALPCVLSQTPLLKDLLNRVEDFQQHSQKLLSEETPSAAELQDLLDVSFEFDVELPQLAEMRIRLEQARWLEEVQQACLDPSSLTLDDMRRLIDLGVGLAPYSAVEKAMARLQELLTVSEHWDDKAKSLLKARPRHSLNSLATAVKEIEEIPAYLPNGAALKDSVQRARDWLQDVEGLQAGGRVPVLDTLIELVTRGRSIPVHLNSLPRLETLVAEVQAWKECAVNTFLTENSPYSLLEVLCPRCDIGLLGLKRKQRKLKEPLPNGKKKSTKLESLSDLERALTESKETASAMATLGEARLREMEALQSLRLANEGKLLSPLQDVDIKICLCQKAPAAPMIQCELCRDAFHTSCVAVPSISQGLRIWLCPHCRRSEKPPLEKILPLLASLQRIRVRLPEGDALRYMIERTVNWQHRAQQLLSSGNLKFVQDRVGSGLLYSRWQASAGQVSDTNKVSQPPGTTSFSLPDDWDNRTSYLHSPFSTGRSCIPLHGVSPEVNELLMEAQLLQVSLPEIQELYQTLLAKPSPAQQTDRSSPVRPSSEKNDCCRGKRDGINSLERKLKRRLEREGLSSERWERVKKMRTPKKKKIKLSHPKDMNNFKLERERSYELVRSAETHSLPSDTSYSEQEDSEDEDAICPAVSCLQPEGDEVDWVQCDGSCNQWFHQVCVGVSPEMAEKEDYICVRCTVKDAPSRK
Method in brief: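 qHTS format, multiple compound concentrations. Buffer 50 mM HEPES pH 7.5/0.01% Tween-20; 200 nM KDM5BΔAP final; 10 min compound preincubation; substrate-mix levels 12.5 µM peptide, 25 µM α-KG, 0.25 mM NAD⁺; 30 min RT; ΔRFU.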
Potency means the concentration at half of the fitted maximal effect.

Potency, inactive:
Cc1ccc(N2CCN(C(C(=O)O)c3c[nH]c4cc(NC(=O)C(C)C)ccc34)CC2)c(C)c1 (stereo not drawn)
Cc1ccccc1C(=O)NCc1c[nH]c2ncccc12
CC(=O)N1CCN(C(=O)CCC(=O)N2CCC(c3noc4cc(F)ccc34)CC2)CC1
O=C(NC1CCCCC1)N1CCCCCC1c1nc(-c2cccnc2)no1 (stereo not drawn)
COCc1nc(CCNC(=O)CCc2ccccc2)no1
Brc1ccc(-c2noc(-c3ccccc3)n2)o1
Cc1ccc(Nc2n[nH]nc2C(=O)Nc2ccc(C)cc2Cl)cc1
O=C(Nc1cccnc1)[C@@H]1C[C@@H](c2ccc(F)cc2)N([S+](=O)([O-])c2ccccc2)C1
Cn1cc(CC(=O)N2CCCc3ncc(C(=O)N4CCCC[C@@H]4c4ccccc4)cc32)c2ccccc21
CN(C)C(=O)c1nc(-c2cccnc2)c2ccccn12
O=C(CSc1nc(-c2ccc(F)cc2)cc(C(F)(F)F)n1)NC1CCCC1
COCCNC(=O)c1cnc2n[nH]c(-c3ccccc3OC)c2n1
CC(=O)Oc1ccc(C(=O)Nc2ccc(O)c(-c3nc4ccccc4o3)c2)cc1
CC1(C)CC(=O)C2=C(C1)OC(N)=C(C#N)C2c1ccc(C(F)(F)F)cc1 (stereo not drawn)
CCOC(=O)C(=O)Nc1ccc(C(=O)OC)cc1
O=C(c1ccco1)N1CCC(C(=O)N2CCN(C(=O)C3CC3)CC2)CC1
COC(=O)c1ccc(OCc2cccc(C#N)c2)c(OC)c1
CC1(c2cccnc2)N(CCOc2ccccc2)C(=O)OC12CCN(C(=O)c1cccc(Cl)c1)CC2 (stereo not drawn)
Fc1ccc(-c2cnc3n[nH]c(-c4ccc5c(c4)OCO5)c3n2)cc1
CC(NC(=O)/C=C/c1ccsc1)C1CCCO1 (stereo not drawn)
CCn1cc(-c2ccccc2)cc1C(=O)NCc1ccccn1
Cc1noc(-c2ccc(OC3CN(C(=O)c4ccco4)C3)cc2)n1
CCc1noc(-c2cn(C3CCN(C(=O)c4ccc(Cl)cc4)C3)nn2)n1 (stereo not drawn)
O=C(OCc1ccc(F)cc1)c1cnc2ccccc2n1
CCn1c(SCC(=O)NC2=NCCS2)nnc1C(C)NC(=O)c1ccccc1F (stereo not drawn)
COc1cccc(CC(=O)NCCc2noc(-c3cccnc3)n2)c1
CC(C)(C)c1ccc(C(=O)NN=C2CCCCC2)cc1
COc1ccc(-c2c(NC(=O)C(C)C)oc3c(C)cccc3c2=O)cc1
COc1ccc2cc(C(=O)NCC3CCCO3)[nH]c2c1 (stereo not drawn)
COc1ccccc1-c1cn(C)c(=O)n2cc(COc3ccc(C(=O)O)cc3)nc12
CC(=O)Nc1scc(-c2cc(C)ccc2C)c1C#N
O=C(Cc1ccccc1Cl)N1CCN(c2ncnc3nc[nH]c23)CC1
Cc1ccc(C(=O)NCc2nc(C)cs2)cn1
COc1ccc(NC(=O)c2c(Cl)cccc2Cl)cc1
O=S(=O)(NCCc1cn2ccccc2n1)c1cc(Cl)ccc1Cl
Cc1ccc(C(=O)N2CCC3(CC2)NC(=O)N(Cc2ccc(F)cc2)C3=O)cc1
CC(C)CCN(CC(=O)NC(N)=O)C1CC1
CC(C)c1ccc(/C=C/C(=O)NCCCN2CCOCC2)cc1
COc1ccc(CN2CC(Oc3ccc(OC)cc3)C2)cc1
Cc1ccc(S(=O)(=O)N(C)Cc2ccccc2C(F)(F)F)cc1
N#Cc1nc(/C=C/c2ccc(F)cc2)oc1NC1CCCCC1
Cn1ncc(Br)c1C(=O)NC1CCCC1
CCc1cccc(-n2c(SCc3nc4ccccc4o3)nnc2N2CCOCC2)c1
O=C(c1cnc[nH]1)N1C[C@@H](COCC2CC2)[C@H](c2ccccn2)C1
COc1ccccc1-c1cc(-c2cn[nH]c2)c2cncn2c1
COc1ccc(OC)c2[nH]c(C(=O)NCC(=O)Nc3nc(C)cs3)cc12
O=C(O)CC/C(=C/c1cccc(Oc2ccc(Cl)cc2)c1)c1nc2ccccc2s1
O=C(Nc1ccsc1)N[C@H]1C[C@H]2C(=O)NC[C@@H](CCC(=O)N3CCC(O)CC3)N2C1
CCc1c(C)sc(NC(=O)C(CC)CC)c1C#N
O=c1oc2ccccc2c2nc(-c3ccccc3)c(-c3ccccc3)nc12
CC(C)C(=O)NC(Nc1ccccc1Cl)(C(F)(F)F)C(F)(F)F
N#Cc1ccccc1Sc1ccccc1C(=O)NC1CCCCC1
O=C(CN1CCN(c2ccccc2)CC1)Nc1ccc(F)cc1
O=C(NCCc1ccc(Cl)cc1)c1ccc2nc(CCc3ccccc3)oc2c1
CN1C[C@]2(C=C3CCCCC3n3c(=O)n(-c4ccccc4)c(=O)n32)N=C1NC(=O)c1ccccc1 (stereo partly drawn)
CC1CCC2(CC1)NC(=O)N(CC(=O)NCc1ccco1)C2=O (stereo not drawn)
COc1cccc(CNC(=O)CC(C)CC(=O)O)c1 (stereo not drawn)
CN(C)c1ccc(C(=O)NCc2nnc3cc(-c4nc(C5CC5)no4)ccn23)cc1
CN(c1ccccc1)S(=O)(=O)c1ccc(NC(=O)COc2ccccc2)cc1
CC(C)NC(=O)C1(CCO)CC12CCOCC2 (stereo not drawn)
CCc1ccc(CNC(=O)C2CCN(c3nn4cc(-c5ccc(F)cc5)nc4s3)CC2)cc1
COCC(=O)N[C@H]1CO[C@H]2[C@@H]1OC[C@@H]2Nc1nccc(C(C)(C)C)n1
O=C(O)Cc1ccc(NC(=O)Nc2cccc3ccccc23)cc1
O=C(c1cccc(Br)c1)N1CCN(C2=NS(=O)(=O)c3ccccc32)CC1
O=C(CSc1nc2ccccc2nc1N1CCCC1)N1CCN(c2ccccc2)CC1
Cc1ccc(F)cc1S(=O)(=O)N1CCC(c2nc3ccccc3s2)CC1
Cc1cnc(CCNC(=O)c2ccco2)n1C1CCC1
Cc1ccc(NC(=O)c2ccoc2)cc1I
O=C(CSc1ncc(-c2ccc(Cl)cc2)o1)Nc1ccc(F)cc1
Cc1c(Cl)cccc1NC(=S)NCCSc1ccc(Cl)cc1
Cc1cccc(NN)c1C
Cc1ccc(C)c(-c2cc3c(=O)n(CCNC(=O)Cc4ccsc4)ccn3n2)c1
Cc1noc(-c2ccccc2NC(=O)C2CC(=O)N(c3cccc(C(F)(F)F)c3)C2)n1 (stereo not drawn)
O=C(O)c1ccc2oc(-c3cccc(Cl)c3)nc2c1
COc1ccc(CN2CCn3c(nn(-c4ccncc4)c3=O)C2)cc1
O=C(Nc1c(-c2ccc(F)cc2)nc2ccccn12)c1cccc(F)c1
Cc1ccc(C(=O)NCC(c2cccs2)N(C)C)cc1S(=O)(=O)N1CCOCC1 (stereo not drawn)
Cc1cc(N)n(CC(=O)N[C@@H]2COCC[C@@H]2OCc2c(C)noc2C)n1
CCCCC(c1nnnn1CS(=O)(=O)c1ccc(C)cc1)N1CCC(C(N)=O)CC1 (stereo not drawn)
COC(=O)CN(CC(=O)NC(N)=O)Cc1ccccc1
Cc1ccc(-c2noc(-c3cccc(Cl)c3)n2)cc1
Cc1oc2ccn(Cc3ccccc3F)c(=O)c2c1C(=O)NCCCN1CCCCC1C (stereo not drawn)
Cc1cc(=O)oc2cc(OCC(=O)NCc3cccs3)c(Cl)cc12
Cn1cnnc1C1CCCN(S(=O)(=O)N2CCCCC2)C1 (stereo not drawn)

Potency, active:
O=C(NCc1ccnc2[nH]ccc12)c1ccc(F)cc1 35.5 µM
O=c1cc(N2CCOCC2)oc2c(NCc3ccncc3)nccc12 35.5 µM
Cc1nc(CCNc2nccc(-c3cccnc3)n2)nc2c1CCCC2 28.2 µM
COc1cccc(-c2cc(C(=O)NCc3cc(C)on3)c3c(c2)N(C)CCO3)c1OC 28.2 µM
CC(C)Cn1cncc1CNC(=O)c1ccc2nc(-c3ccc(F)cc3)cn2c1 25.1 µM
COc1cc(NC(=O)c2cc3c(N4CCSCC4)nc(C)cn3n2)cc(OC)c1 31.6 µM
CCOc1ccccc1CN1CCC2(CCN(C(=O)c3cccc(Cl)c3)CC2)Oc2ccccc21 25.1 µM
COc1ccc(C(=O)NCc2nnc3ccc(-c4ccc(C)cc4)nn23)cc1F 28.2 µM
O=C(c1ccc2cc[nH]c2c1)N1CCC2(CC1)N=C(c1ccc(Cl)cc1)NO2 28.2 µM
COc1cc(-c2ccnc3nc(C4CC4)nn23)cc(OC)c1OC 17.8 µM
COCCNc1ncccc1-c1noc([C@@H]2CCCN2Cc2ccc3c(c2)OCO3)n1 31.6 µM
COc1ccc(OC2CCN(C(C)=O)CC2)c(C(=O)NCCc2ccccc2OC)c1 25.1 µM
CNc1nc(N2CC[C@H](N3CCN(C)CC3)[C@H](CCC(=O)O)C2)ncc1F 14.1 µM
C[S+](=O)([O-])c1ccc(-c2cnc3n[nH]c(-c4ccccc4)c3n2)cc1 35.5 µM
COc1cccc(-c2cn3c(n2)NCCC3)c1 25.1 µM
CCc1noc(-c2cccn3c(CNC(=O)c4ccncc4)nnc23)n1 28.2 µM
COc1ccccc1-c1[nH]nc2ncc(-c3cccc(CO)c3)nc12 39.8 µM
O=C(Nc1ccc(Cl)cc1)c1nc2c(o1)CCN(Cc1ccsc1)CC2 31.6 µM
Cc1ccc2c(C(=O)N3CCCC(C#N)C3)cc(-c3cnn(C(C)C)c3)nc2c1 (stereo not drawn) 28.2 µM
